The nature of experiment [1]: NCI Yeast Anticancer Drug Screen. Data for the rad50 strain (AID 155).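 Further: 0% = growth of vehicle-only cultures of the same strain.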 To be noted: S. cerevisiae rad50 strain growth inhibition, stronger effect = higher value; at 50.0 µM unless noted. An outline of the steps:
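Vehicle-treated cultures provide the reference for the growth inhibition reported for compound-exposed, repair-deficient yeast.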

The nature of experiment [2]: NCI Yeast Anticancer Drug Screen. Data for the mec2-1 strain (AID 157). To be noted: S. cerevisiae mec2-1 strain, stronger effect = higher value; at 50.0 µM unless noted. Put shortly: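 Test agents were screened against the mec2-1 yeast strain, with defined DNA repair or cell cycle alteration. Growth was scored as inhibition against vehicle-only controls.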
A short description of experiment [3]: NCI Yeast Anticancer Drug Screen. Data for the sgs1 mgt1 strain (AID 161).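 Further: 0% = growth of cultures given vehicle only.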 Particulars: S. cerevisiae sgs1 mgt1 strain, stronger effect = higher value; at 50.0 µM unless noted. Put shortly:
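Mutant yeast exposed to compound; growth scored against vehicle-only wells.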

A short description of experiment [4]: NCI Yeast Anticancer Drug Screen. Data for the cln2 rad14 strain (AID 165).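 Further: 0% = growth equal to vehicle treated cultures.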 To be noted: S. cerevisiae cln2 rad14 strain, stronger effect = higher value; at 50.0 µM unless noted. Put shortly: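 Growth of compound-exposed yeast (cln2 rad14 genotype) measured and expressed as inhibition relative to vehicle.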
Experiment [5] is described as follows: NCI Yeast Anticancer Drug Screen. Data for the bub3 strain (AID 167). Particulars: S. cerevisiae bub3 mutant strain, stronger effect = higher value; at 50.0 µM unless noted. An outline of the steps:
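Mutant yeast screening strain plus compound; vehicle-treated cultures serve as the 0% inhibition reference.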

Experiment [6] can be described thus: NCI Yeast Anticancer Drug Screen. Data for the mlh1 rad18 strain (AID 175). To be noted: S. cerevisiae mlh1 rad18 strain growth inhibition, stronger effect = higher value; at 50.0 µM unless noted. An outline of the steps:
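In this whole-cell yeast screen, a strain with altered DNA damage repair is challenged with compound, and its growth is measured against matched vehicle-treated controls.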

In PubChem BioAssay (NCI) one finds growth inhibition data, which are given here for 20 molecules.

Values joined by “and” are separate entries in the source; they are usually repeats but may differ in a detail not shown here. Equal entries are not always repeated. About 79,000 compounds went through this panel and 15% of them were active in at least one assay; those are over-represented in the sample as a whole. Unmarked numbers belong to inactive results. Active and inactive are the calls of the source. No stated cut-off is given here; in the data, active means growth inhibition above about 70%; inactive means the rest.

In the case of `O=C(c1ccccc1)C(F)S(=O)(=O)O` (stereo not given), the growth inhibition in experiment [1] is -5.7%; in experiment [2], -7.75%; in experiment [3], -9.05%; in experiment [4] it was -25.8%; in experiment [5], 6.2%; in experiment [6], 16.9%.

Take `O=C1C(CN2CCCC2)CCCC1CN1CCCC1` (stereo not given): the growth inhibition in experiment [1] is -3.2%; in experiment [2] it was -29.4%; in experiment [3] it was -40.1%; in experiment [4], 2.15%; in experiment [5] it was 7.3%; in experiment [6], -10.1%.

Regarding `NCCNCCNCCN`, the growth inhibition in experiment [1] was -12.4% and -8.1%; in experiment [2] it was -7.65% and -20.7%; in experiment [3] it was 3.1%; in experiment [4], -28.9%; in experiment [5] it was -5.35%; in experiment [6], -19.4% and 29.1%.

For `CCCCCCCCCCCCCCCCC(C#N)C(=O)O` (stereo not given), the growth inhibition is -14.4% in experiment [1]; 0.95% in experiment [2]; -18.2% in experiment [3]; -1% in experiment [4]; -22.8% in experiment [5]; -18.9% in experiment [6].

In the case of `CSCCC(NC(=O)OCc1ccccc1)C(=O)O` (stereo not given), the growth inhibition in experiment [1] was -31.4%; in experiment [2], -0.6%; in experiment [3], 5.05%; in experiment [4], -25.2%; in experiment [5], -4.5%; in experiment [6] it was -4.45%.

In the case of `Cc1ccc2sccc(=O)c2c1`, the growth inhibition in experiment [1] was 1.05%; in experiment [2] it was -2.1%; in experiment [3] it was -8.95%; in experiment [4], -12.8%; in experiment [5], -5.95%; in experiment [6] it was 7.6%.

For `CC(=O)OC1CC(n2cc(F)c(=O)[nH]c2=O)OC1CO` (stereo not given), the growth inhibition is 7.95% in experiment [1]; 12.2% in experiment [2]; -10.4% in experiment [3]; -17% in experiment [4]; -0.45% in experiment [5]; 2.5% in experiment [6].

For `Cc1ccc([N+](=O)[O-])cc1NC(=O)Sc1ccc(C(C)(C)C)cc1C`, the growth inhibition is 5.2% in experiment [1]; 6.9% in experiment [2]; 4.65% in experiment [3]; -11.4% in experiment [4]; 3.4% in experiment [5]; 8.8% in experiment [6].

For `CSc1nc(N)cc(=O)n1C`, the growth inhibition in experiment [1] is -16.1%; in experiment [2] it was -11.2%; in experiment [3] it was -23.9%; in experiment [4] it was -53.1%; in experiment [5] it was -9.05%; in experiment [6], 14.2%.

`CCN1CCNC(c2ccccc2)C1(C)C` (stereo not given): the growth inhibition in experiment [1] is -2.35%; in experiment [2], -5.45%; in experiment [3], -10%; in experiment [4], -15.7%; in experiment [5] it was -5.95%; in experiment [6] it was 3.4%.

Take `Cc1c([N+](=O)[O-])cc(C(C)(C)C)c(OC(=O)c2ccccc2)c1[N+](=O)[O-]`: the growth inhibition was 41.5% in experiment [1]; 24.7% in experiment [2]; 41% in experiment [3]; 16.3% in experiment [4]; 25.4% in experiment [5]; 20.4% in experiment [6].

Regarding `CCOC(=O)C1=C(O)c2ccccc2C(=O)C1=O`, the growth inhibition is 7.35% in experiment [1]; 3.8% in experiment [2]; 21.6% in experiment [3]; 11.3% in experiment [4]; 13.2% in experiment [5]; 8.95% in experiment [6].

On to `O=c1c2ccccc2c(=O)c2c1c1c(=O)c3ccccc3c(=O)c1c1c(=O)c3ccccc3c(=O)c21`, for which the growth inhibition in experiment [1] is 22.2%; in experiment [2], 9.65%; in experiment [3], 30.2%; in experiment [4], 29.6%; in experiment [5], 0.5%; in experiment [6], 22.4%.

In the case of `Nc1ccc(S(=O)(=O)Nc2cc(C(F)(F)F)cc(C(F)(F)F)c2)cc1`, the growth inhibition is 12.9% in experiment [1]; 16.6% in experiment [2]; 28.6% in experiment [3]; 41.6% in experiment [4]; 10.7% in experiment [5]; 32% in experiment [6].

In the case of `CC(=O)Nc1cc(S(=O)(=O)O)cc2cc(S(=O)(=O)O)cc(O)c12`, the growth inhibition was -20.9% in experiment [1]; -13.3% in experiment [2]; -0.05% in experiment [3]; 21.8% in experiment [4]; 15.6% in experiment [5]; -8.2% in experiment [6].

On to `O=C1C(Br)=C[C@H]2C3C=CC(Br)(C3=O)[C@@H]12` (stereo not given in full), for which the growth inhibition in experiment [1] was 20.8%; in experiment [2], 14.9%; in experiment [3] it was 14.9%; in experiment [4], 25.2%; in experiment [5], 15.6%; in experiment [6], 23.6%.

For `O=C(CCS(=O)(=O)CCC(=O)c1ccc2ccccc2c1)c1ccc2ccccc2c1`, the growth inhibition is -66.8% in experiment [1]; -13.2% in experiment [2]; -2.4% in experiment [3]; -35.3% in experiment [4]; 0.25% in experiment [5]; -52.5% in experiment [6].

Consider `NCC(=O)NC(Cc1c[nH]c2ccccc12)C(=O)O` (stereo not given), for which the growth inhibition in experiment [1] was 7.85% and -4.8%; in experiment [2] it was -4.65% and 1.4%; in experiment [3], 7.45% and -7.4%; in experiment [4] it was -0.8% and 13.8%; in experiment [5], 26.8% and -10%; in experiment [6] it was -0.75% and -5.4%.

In the case of `CC(=C=CC(c1ccccc1)(c1ccccc1)c1ccccc1)CC(c1ccccc1)(c1ccccc1)c1ccccc1`, the growth inhibition in experiment [1] was 95% (active); in experiment [2], 97.8% (active); in experiment [3], 90.3% (active); in experiment [4], 97.1% (active); in experiment [5], 98% (active); in experiment [6], 94% (active).

On to `O=C(c1ccc(Cl)cc1)c1ccccc1C(=O)c1ccc(Cl)cc1`, for which the growth inhibition in experiment [1] was 0.8%; in experiment [2], -12.1%; in experiment [3], 6.6%; in experiment [4] it was -4.45%; in experiment [5], 23%; in experiment [6], 15.1%.
